# Article PMC4336329 (PLoS ONE, 2015)
# Screen size: about 310,000 compounds; about 14,000 (4.5%) showed an effect of 50% or more. Effects have a minus sign here. This is one part of a sample in which strong results are shown more often than they occur.
# Target: human ether-à-go-go-related gene (hERG) potassium channel (human, UniProt Q12809)
# Test: primary screen, population patch clamp on CHO cells stably expressing hERG; higher = less effect of the substance
# 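Note: peak tail current of the secondary pulse compared with the same well before compound.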
# Chain of human ether-à-go-go-related gene (hERG) potassium channel (Q12809 whole entry, looked up): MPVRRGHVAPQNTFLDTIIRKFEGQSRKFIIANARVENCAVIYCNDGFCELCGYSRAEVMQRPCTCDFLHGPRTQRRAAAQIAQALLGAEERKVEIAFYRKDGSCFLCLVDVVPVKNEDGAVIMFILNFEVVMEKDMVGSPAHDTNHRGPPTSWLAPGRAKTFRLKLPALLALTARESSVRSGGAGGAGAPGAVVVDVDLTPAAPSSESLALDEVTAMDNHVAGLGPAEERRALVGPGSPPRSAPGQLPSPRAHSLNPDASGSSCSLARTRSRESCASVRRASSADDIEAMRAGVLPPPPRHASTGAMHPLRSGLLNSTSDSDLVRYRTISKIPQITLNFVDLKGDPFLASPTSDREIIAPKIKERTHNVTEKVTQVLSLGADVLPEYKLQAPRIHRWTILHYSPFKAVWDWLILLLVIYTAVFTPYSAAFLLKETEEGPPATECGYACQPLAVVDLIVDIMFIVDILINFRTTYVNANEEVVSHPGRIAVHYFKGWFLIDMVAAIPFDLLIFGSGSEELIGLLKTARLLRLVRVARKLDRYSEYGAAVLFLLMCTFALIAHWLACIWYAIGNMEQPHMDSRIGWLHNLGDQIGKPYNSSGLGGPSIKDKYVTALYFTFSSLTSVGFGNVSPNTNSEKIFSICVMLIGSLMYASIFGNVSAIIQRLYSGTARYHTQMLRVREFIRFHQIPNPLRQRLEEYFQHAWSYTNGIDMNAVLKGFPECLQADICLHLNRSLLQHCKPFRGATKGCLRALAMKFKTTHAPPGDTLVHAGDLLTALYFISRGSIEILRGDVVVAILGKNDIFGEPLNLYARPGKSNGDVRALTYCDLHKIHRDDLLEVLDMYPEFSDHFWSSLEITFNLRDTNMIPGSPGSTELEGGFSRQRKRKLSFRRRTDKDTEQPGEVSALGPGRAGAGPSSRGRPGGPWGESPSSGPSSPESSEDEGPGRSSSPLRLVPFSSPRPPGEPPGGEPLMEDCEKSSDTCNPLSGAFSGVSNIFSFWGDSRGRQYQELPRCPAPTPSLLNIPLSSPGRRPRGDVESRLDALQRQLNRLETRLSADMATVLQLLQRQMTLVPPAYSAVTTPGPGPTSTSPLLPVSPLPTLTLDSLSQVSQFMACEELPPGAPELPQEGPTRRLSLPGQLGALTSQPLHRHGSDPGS
row,SMILES,"hERG current change (%, negative = inhibition) at 10uM"
1,COc1ccc(CCNC(=O)Cc2cccc(C(F)(F)F)c2)cc1OC,5.75%
2,O=C(NC1CC1)c1cccc(Br)c1,0.381%
3,Cc1csc(C(C#N)C(=O)c2ccc(S(=O)(=O)N3CCCC3)cc2)n1 (stereo not shown),5.45%
4,CCc1ccc(NC(=O)C(=O)NCCN2CCN(Cc3ccc([N+](=O)[O-])cc3)CC2)cc1,-72.5%
5,COc1cc2cc(C(=O)N3CCN(c4ccccc4OC)CC3)[nH]c2cc1OC,24.5%
6,Cc1cc(/C=C(\C#N)C(=O)NCCc2c[nH]c3ccccc23)c(C)n1C,3.85%
7,c1ccc(Oc2nnc(-c3cccs3)c3ccccc23)cc1,-5.87%
8,Brc1ccccc1OCCCCCN1CCCC1,-33.9%
9,COc1ccc(C(=O)NCC(=O)OCc2ccc([N+](=O)[O-])cc2)cc1,-58.3%
10,CN(C)CCCNc1ccc(-c2cc(Nc3cccc(Cl)c3)ncn2)cn1,-58.4%
11,Cn1ccc(C(=O)Nc2ccc3c(c2)OCCO3)n1,21.9%
12,CC1=C(C(=O)Nc2ccc(F)cc2)C(c2ccc(C)o2)C2=C(CC(C)(C)CC2=O)N1 (stereo not shown),-7.85%
13,Cc1ccc(OCC(O)CN2CCC(Cc3ccccc3)CC2)c(C)c1.Cl (stereo not shown),-75.2%
14,O=C(/C=C/c1ccc([N+](=O)[O-])cc1)N1CCN(S(=O)(=O)c2cccs2)CC1,-18.7%
15,Clc1ccc(-c2csc(Nc3cccnc3)n2)cc1,13.5%
16,O=C(C[n+]1ccc(C(=O)NCc2ccccc2)cc1)c1ccc(OC(F)F)cc1.[Br-],-92.8%
17,O=C(c1cc(-c2ccccc2)on1)N1CCN(Cc2ccc3c(c2)OCO3)CC1,-50.1%
18,CCN1CCN(CCCN(Cc2ccco2)C(=S)Nc2ccccc2Cl)CC1,-53.5%
19,CCCn1c(NC(=O)CCS(=O)(=O)c2ccc(C)cc2)nc2ccccc21,-24.2%
20,CCC(=O)OCCn1c(Br)nc2c1c(=O)[nH]c(=O)n2C,-0.796%
21,N/C(=N\OC(=O)N1CCOCC1)c1ccc(Br)cc1,17.6%
22,COC(=O)C1CCN(C(=O)c2ccccc2NC(C)=O)CC1,16.8%
23,COc1ccc(C(=O)CCc2ccccc2)cc1,9.03%
24,OCCCNc1nccc(-c2cc(Nc3cccc(Cl)c3)ncn2)n1,9.69%
25,CCN1CCN(Cc2c(O)ccc3c2O/C(=C\c2ccc(C)cc2)C3=O)CC1,-35.7%
26,CC(CN1C(C)CCCC1C)OC(=O)c1ccccc1Cl (stereo not shown),-26.8%

row,SMILES,"hERG current change (%, negative = inhibition) at 10uM"
1,COc1cc(CNCc2ccccn2)ccc1OCc1ccccc1Cl.Cl,-58.3%
2,CC1c2ccccc2SC(CCCN(C)C)c2ccccc21.O=C(O)/C=C\C(=O)O (stereo not shown),-19.2%
3,COc1ccc(CCNC(=O)c2cc(-c3ccccn3)nc3c(Cl)cccc23)cc1OC,10.5%
4,Cc1cccc(NC(=O)CSc2nnc(C)c(C)n2)c1,15.3%
5,Br.N=c1n(CC(=O)O)c2ccccc2n1Cc1ccccc1Cl,0.122%
6,CCOC(=O)N1CCC(NC(=O)CS(=O)(=O)Cc2nc(-c3ccc(OC)cc3)oc2C)CC1,13.3%
7,COc1ccc(OC)c(-c2c(=O)n(OCc3ccccc3Br)c3ccccc3[n+]2[O-])c1,11.5%
8,N#Cc1ccc(Oc2ccc(S(=O)(=O)N3CCCCC3)cn2)cc1,-24.7%
9,Cc1oc(-c2cccc(Cl)c2)nc1CN1CCC(C(=O)N2CCN(c3ccccn3)CC2)CC1,-68.5%
10,Cc1ncc([N+](=O)[O-])n1CC(=O)NCc1ccccc1,16%
11,COC(=O)N/N=C(\C)c1ccc(Br)cc1,11.6%
12,O=C(NCCc1cccs1)C1CCC(=O)N(CCc2cccc(F)c2)C1 (stereo not shown),-26.1%
13,CSc1c(CC(=O)Nc2ccccc2Cl)n(Cc2ccccc2)c2ccccc12,8.86%
14,C=CCn1c(SCC(=O)Nc2ccc3c(c2)OCO3)nnc1-c1ccccc1OC,-7.02%
15,COc1cccc(OC)c1C(=O)Nc1cc(C)on1,7.22%
16,Cc1cccc(C)c1OCCNC(=O)OCc1ccccc1,-6.74%
17,CC(=O)N/C(=C/c1ccc2c(c1)OCO2)C(=O)O,-2.32%
18,Cc1cccc(NC(=S)N2CCC(N(C)CC3CCCO3)CC2)c1 (stereo not shown),-32.3%
19,CCN(CC)CCNC(=O)c1cc2c(-c3cccc(OC)c3)nn(C)c2s1,-31.8%
20,O=C(c1ccccc1C(=O)N1CCN(c2ccccc2F)CC1)N1CCN(c2ccccc2F)CC1,-31%
21,O/N=C1\CCSc2ccc(F)cc21,-6.52%
22,Cc1[nH]c(-c2ccc(F)cc2)cc1C(=O)N1CCN(c2ccccc2F)CC1,-70.3%
23,Cc1cccc(Cn2c(N3CCN(C)CC3)nc3c2c(=O)n(C)c(=O)n3C)c1,-49%
24,COc1ccc(O)c(CN2CCN(C/C=C/c3ccccc3)CC2)c1,-51.9%
25,Cc1nn(-c2ccccc2)c2nc(-c3ccccc3)cc(C(=O)N3CCOCC3)c12,-25.9%
26,O=C(NCc1cccnc1)C1CC(=O)N(c2ccc(F)cc2)C1 (stereo not shown),-15.1%
